# Source: PubChem (Sanford-Burnham Center for Chemical Genomics)
# A selection: hits, their analogues and other compounds. The true share with any hit is near 2%.
# A3G deaminase: APOBEC3G DNA deaminase inhibitors, primary screen, biochemical, fluorescence, single-stranded DNA substrate, uHTS; recombinant A3G, ssDNA deamination FAM/TAMRA fluorescence; 0.28% of 330,000 active; inhibition, % at 20 µM; DNA dC->dU-editing enzyme APOBEC-3G (Homo sapiens), Q9HC16;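 active means inhibition of at least 40% at 20 µM, with no more than 30% in the related APOBEC3A deaminase screen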;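 further: plate controls were DMSO wells with A3G for no effect and wells lacking A3G enzyme for full effect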
# Target sequence (Q9HC16 whole entry, looked up): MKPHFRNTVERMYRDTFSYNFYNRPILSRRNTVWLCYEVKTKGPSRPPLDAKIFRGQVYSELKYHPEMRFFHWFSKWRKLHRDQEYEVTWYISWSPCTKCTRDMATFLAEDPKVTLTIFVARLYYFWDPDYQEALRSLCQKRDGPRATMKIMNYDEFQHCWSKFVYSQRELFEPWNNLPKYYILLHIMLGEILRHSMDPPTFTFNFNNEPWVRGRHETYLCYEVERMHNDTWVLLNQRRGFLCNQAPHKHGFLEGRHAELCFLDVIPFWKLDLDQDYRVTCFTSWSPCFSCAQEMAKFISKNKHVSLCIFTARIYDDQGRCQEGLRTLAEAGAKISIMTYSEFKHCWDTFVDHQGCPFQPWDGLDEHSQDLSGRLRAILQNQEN
# APOBEC3A inh: APOBEC3A ssDNA deaminase inhibitors, primary screen, selectivity assay for APOBEC3G inhibitor project, biochemical, FAM/TAMRA oligo cleavage fluorescence; DNA dC->dU-editing enzyme APOBEC-3A (Homo sapiens), P31941; recombinant A3A, FAM/TAMRA ssDNA deamination fluorescence; inhibition, % at 20 µM; 0.41% of 330,000 active;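 active means at least 40% inhibition at 20 µM here, with at most 30% in a related deaminase screen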;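 further: plate controls were A3A with DMSO for no effect and wells lacking A3A enzyme for full effect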
# Target sequence (P31941 whole entry, looked up): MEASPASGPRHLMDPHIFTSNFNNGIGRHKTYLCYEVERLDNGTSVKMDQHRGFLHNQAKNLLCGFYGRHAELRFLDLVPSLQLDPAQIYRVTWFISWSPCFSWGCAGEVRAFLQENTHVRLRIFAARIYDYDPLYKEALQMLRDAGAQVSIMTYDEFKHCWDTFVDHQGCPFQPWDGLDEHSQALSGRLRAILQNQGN
# PfG6PD inh: PfG6PD enzyme inhibitors, primary screen, biochemical, fluorescence intensity, uHTS; PfGluPho enzyme, NADPH resazurin-diaphorase fluorescence; AID 504690, 2011; 0.78% of 350,000 active; inhibition, % at 20 µM; glucose-6-phosphate dehydrogenase-6-phosphogluconolactonase (Plasmodium falciparum 3D7);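 active means inhibition reaching at least a set limit at 20 µM in the primary screen, cut at about 59% in these data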;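 further: 0% = DMSO wells with substrate and 100% = DMSO wells lacking glucose-6-phosphate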
# NPR2 activator: human GC-B receptor activators, primary screen, HEK293 GC-B cells, cGMP TR-FRET, EC30 CNP; 0.11% of 370,000 active; 0% at EC30 CNP, 100% saturating CNP; activation, % at 10 µM; Atrial natriuretic peptide receptor 2 (Homo sapiens), P20594; AID 1920062, 2024;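 active means activation at 10 µM reaching about 35% in either raw or pattern-adjusted values, limit read from the data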
# GC-A act: GC-A stimulated cGMP production enhancers – HEK293 GC-A cells, cGMP TR-FRET, EC30 ANP, primary screen | AID 1671463, 2021 | Atrial natriuretic peptide receptor 1 (Homo sapiens), P16066 | 0.14% of 370,000 active | 0% at EC30 ANP, 100% saturating ANP | activation, % at 10 µM; in the data active means activation above about 40%
# Neddylation inh: inhibitors of cullin neddylation, primary screen, biochemical, TR-FRET, uHTS, NAE and Ubc12; NEDD8-conjugating enzyme Ubc12 (Homo sapiens) + NEDD8-activating enzyme E1 regulatory …; AID 651699, 2012; 0.58% of 360,000 active; inhibition, % at 25 µM; in the data active means inhibition above about 36%
# A3A conf: APOBEC3A deaminase inhibitors, retest, confirmation, selectivity assay for APOBEC3G inhibitor project, biochemical, single concentration, fluorescence readout; shares compounds with APOBEC3A inh; AID 493151, 2011; inhibition, % at 20 µM; recombinant A3A, ssDNA deaminase UDG fluorescence assay; 63% of 1,400 active;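 active means inhibition reaching a set limit, 80% of the first screen's cutoff, at 20 µM in any replicate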;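 further: plate controls were DMSO wells with A3A for no effect and wells lacking A3A enzyme for full effect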
# UDG A3A counter: E. coli UDG inhibitors, confirmation, counter-screen for APOBEC3A inhibitor project, biochemical, single concentration, fluorescence, FAM/TAMRA oligo | shares compounds with APOBEC3A inh | UDG counterscreen, FAM/TAMRA uracil oligo fluorescence | 1,000 tested, under 10 active | inhibition, % at 20 µM; call rule not given here
# Active calls of the source: *; · = no result shown.
SMILES,A3G deaminase,APOBEC3A inh,PfG6PD inh,NPR2 activator,GC-A act,Neddylation inh,A3A conf,UDG A3A counter
COC(=O)C1=C(C)N(Cc2ccccc2)C(=NCCCCO)N[C@H]1c1cccc(C(F)(F)F)c1,9,44*,4,-19,-13,-13,57*,-1
CC(=O)c1c(COC(=O)c2cccnc2)nc2ccccc2[n+]1[O-],20,58*,3,4,-2,-19,76*,0
COc1ccc(/C=C2\CC3(OC(=O)C4CCCC4)CCCN2C3)cc1 (configuration not stated),·,·,·,-4,-5,·,·,·
CN1Cc2nnn(CC3CCCCC3)c2-c2ccccc2S1(=O)=O,·,·,·,-6,-1,·,·,·
COC(=O)[C@]12C[C@H](CC(=O)N3CCCC3)C(=O)N(Cc3ccco3)C1=C[C@H](C1CCCC1)O[C@@H]2C,·,·,·,-1,-5,·,·,·
COc1ccc(OC)c(NC(=O)CCCc2ccccc2)c1,-7,-1,2,0,4,1,·,·
CC[n+]1ccccc1/C=C/Nc1ccccc1,18,61*,-2,2,3,-9,70*,7
COc1cc(OC)c(C(=O)N(CCc2ccccc2)Cc2ccccc2)cc1OC,-2,65*,4,-7,-12,8,0,-2
COc1cc(/C=C(/C#N)C(=O)NCCCc2ccccc2)ccc1OCC(=O)O,11,40*,-17,-2,2,-11,67*,1
Cc1nc2ccccc2c(=O)[nH]1,-8,-4,-6,-1,1,4,·,·
Cc1cc(=O)[nH]c(SCC(=O)NCc2ccco2)n1,18,65*,4,3,-1,0,55*,1
COC(=O)CCCC1=CC2=CC(=O)C(C)(OC(=O)c3cccs3)C(=O)C2=CN1C1CCCC1 (configuration not stated),-1,0,44,-2,-2,-7,·,·
O=C(OCCN1CCN(C2CN(Cc3cn(Cc4ccc([N+](=O)[O-])cc4)nn3)S(=O)(=O)C2)CC1)c1cc2ccccc2o1 (configuration not stated),·,·,·,2,-2,·,·,·
CCCCOc1ccc(C(=O)NC2CCCCN(Cc3cccc(C(F)(F)F)c3)C2=O)cc1 (configuration not stated),·,·,·,5,1,·,·,·
CC[n+]1ccccc1/C=C1\Sc2ccc(C)cc2N1C,24,54*,-2,-7,-5,-37,84*,-3
CCN(CC)C(=O)c1sc2nc(-c3ccccn3)[nH]c(=O)c2c1C,-2,-1,-4,1,-2,15,·,·
O=C(NCc1ccc2c(c1)OCO2)C1CCCN1S(=O)(=O)c1ccc(F)cc1 (configuration not stated),-7,55*,4,7,-4,6,-4,3
COc1cccc(-n2c(SCC(=O)Nc3cc(C)on3)nc3c([nH]c4ccccc43)c2=O)c1,-7,1,7,-3,80*,-11,·,·
COCCN=C1N[C@@H](c2cccc(C(F)(F)F)c2)C(C(=O)OC)=C(C)N1Cc1ccccc1,10,63*,0,-19,-13,-6,44*,·
COC(=O)[C@@]12CCCCC3=C1N(CCC3)C(=O)[C@H]2CC(=O)NCc1ccc(C)o1,·,·,·,1,-1,·,·,·
CCCCn1c(N)c(N(CC)C(=O)c2ccc(Cl)c([N+](=O)[O-])c2)c(=O)[nH]c1=O,2,50*,-18,-1,6,-12,28,·
CC1=CC(C)C(C[N+]2(C)CCCCC2)C(C)C1 (configuration not stated),13,58*,-2,0,0,9,56*,-3
COc1ccccc1C(=O)Nc1sc2c(c1C(N)=O)CCCC2,-7,0,19,-18,-18,·,·,·
CSC1=NCCN1CCOc1ccccc1,16,65*,19,0,1,5,55*,-2
C[N+]1(CC(=O)OCCCc2ccccc2)CCCCC1,16,48*,11,0,-4,-4,83*,2
SMILES,A3G deaminase,APOBEC3A inh,PfG6PD inh,NPR2 activator,GC-A act,Neddylation inh,A3A conf,UDG A3A counter
O=C(COc1ccc(Br)cc1Br)NN1C(=O)c2ccccc2C1=O,-9,55*,-15,4,-2,-2,11*,8
O=C(Nc1nc(Cc2ccccc2)c(-c2ccccc2)n1Cc1ccccc1)c1ccccc1,·,·,·,-7,-4,·,·,·
COC(=O)C1=C(C)N(Cc2ccccc2)C(=NCCCCO)N[C@H]1CCc1ccccc1,4,44*,8,-20,-14,-10,67*,-3
Cc1ccccc1N=Cc1ccc[nH]1,·,·,-6,3,0,-1,·,·
O=C(NC1CC1)C(=O)c1c[nH]c2ccccc12,5,-4,3,-3,-1,-1,·,·
Cc1cc(C)c(C#N)c(SCc2ccccc2)n1,-5,3,0,0,-2,14,·,·
COc1cc(C(c2sc3nc(C)nn3c2O)N2CCc3ccccc3C2)cc(OC)c1OC (configuration not stated),-3,-5,-15,-2,2,13,·,·
COCCCN1C(=O)[C@H](CC(=O)NCC2CCCCC2)[C@]2(C(=O)OC)CCCCC=C12,·,·,·,7,4,·,·,·
CCOc1cc(/C=C(\CC(=O)O)c2nc3ccccc3s2)ccc1OC,-3,-1,-10,3,7,25,·,·
Cn1cc(/C=N/NC(=O)c2cc3cc(Br)ccc3o2)c2ccccc21,16,52*,9,1,13,37,58*,-1
Cc1c(OCC(=O)NCc2ccccn2)ccc2c3c(c(=O)oc12)CCCC3,-2,-4,-13,0,3,-12,·,·
CCCCC[n+]1cccc2c3ccccc3ccc21,23,55*,10,-7,14,·,72*,-2
CCCc1n(CC)c2ccccc2[n+]1CC(O)COC1CCCCC1 (configuration not stated),15,89*,10,-1,2,-2,75*,2
